Rows were chosen to be rich in hits. Some 7.5% of all compounds tested hit in one or more screens of this group.
ELG1 genotox = qHTS screen for small molecules that induce genotoxicity in human embryonic kidney (HEK293T) cells expressing luciferase-tagged ELG1; 330,000 compounds, 1.3% hits; Potency, µM (series often up to 46 µM), for inactives: top-dose activity change, positive = activation, usual class: activators; HEK293T ELG1-luciferase reporter, luminescence, 16 h; note: % of control where 0% means no effect; nearly all actives have a fitted effect of over 60% in size
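Genotoxic stress is detected as increased luminescence from luciferase-tagged ELG1 in HEK293T cells, measured with ONE-Glo after a 16 hr treatment at 37 °C.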
NPC1 promoter act = qHTS Assay for NPC1 Promoter Activators | Huh7 NPC1 promoter luciferase reporter, 24 h | Potency, µM (doses to about 9.22 µM), without a hit: top-dose activation, actives largely listed as activators | 320,000 compounds, 2.4% hits; note: % of control where 0% means no effect; nearly all actives have a fitted effect of over 60% in size
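Compounds in DMSO were transferred onto Huh7 NPC1-luciferase reporter cells pre-incubated 2 h; after 24 h at 37 °C, Amplite reagent was dispensed and luminescence recorded 10 min later.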
KinaseGlo FLuc = Counterscreen for Luciferase (Kinase-Glo TM) Inhibition | Kinase-Glo luciferase, ATP luminescence, 8 min | 200,000 compounds, 0.28% hits | Luciferin 4-monooxygenase (Photuris pensylvanica), Q27757 | Potency, µM (titrated, usually from 38.3 µM), for inactives: at the highest dose activity change, negative = inhibition, hits mostly inhibitors; note: % is set by controls: 0 for no effect and ±100 for the full control effect; nearly all actives have a fitted effect of over 60% in size
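Luminescence was the read-out, taken after 8-minute incubation at ambient temperature. Luciferase turned over luciferin with 10 uM ATP in imidazole pH 7.2 buffer containing KCl, MgCl2, Tween 20 and BSA.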
FLuc modulator = qHTS profiling assay for firefly luciferase inhibitor/activator using purifed enzyme and Km concentrations of substrates (counterscreen for miR-21 project); purified FLuc, Km substrates, luminescence inhibition; Potency, µM (highest dose often 57.5 µM), inactives show at the highest dose activity change, negative = inhibition, actives largely listed as inhibitors; 360,000 compounds, 6.9% hits;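 note: plate controls were vehicle for no effect and reference inhibitor for full effect; nearly all actives have a fitted effect of over 55% in size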
Target sequence (P08659 whole entry, looked up): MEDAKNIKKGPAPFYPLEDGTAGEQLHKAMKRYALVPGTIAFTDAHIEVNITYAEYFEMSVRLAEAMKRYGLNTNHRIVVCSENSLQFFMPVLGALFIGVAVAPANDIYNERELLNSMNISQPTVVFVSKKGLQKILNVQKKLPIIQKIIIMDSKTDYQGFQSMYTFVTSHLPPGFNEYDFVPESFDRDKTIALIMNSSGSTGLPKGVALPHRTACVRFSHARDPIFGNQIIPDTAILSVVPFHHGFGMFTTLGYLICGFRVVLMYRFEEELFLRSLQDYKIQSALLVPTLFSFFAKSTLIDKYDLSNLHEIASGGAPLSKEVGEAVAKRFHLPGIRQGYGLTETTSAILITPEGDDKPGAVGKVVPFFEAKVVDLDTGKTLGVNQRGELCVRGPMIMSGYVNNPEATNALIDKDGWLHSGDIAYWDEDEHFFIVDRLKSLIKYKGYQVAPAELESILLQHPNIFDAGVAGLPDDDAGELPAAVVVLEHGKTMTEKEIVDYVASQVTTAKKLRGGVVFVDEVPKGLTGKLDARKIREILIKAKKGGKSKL
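Purified P. pyralis luciferase (10nM final) with 10uM D-luciferin and 10uM ATP (Km levels) in 50mM Tris acetate pH 7.5, 10mM Mg acetate, 0.01% Tween-20, 0.05% BSA; qHTS 6-point titration, ~60 µM downward; luminescence read.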
SMN2 splice up = qHTS Assay for Enhancers of SMN2 Splice Variant Expression | HEK293 SMN2-luciferase splicing reporter, luminescence, 30-36 h | 210,000 compounds, 2.8% hits | AID 1458, 2008 | Potency, µM (doses to about 46.1 µM), for the others: at the top dose activity change, positive = activation, hits mostly activators; note: % of control where 0% means no effect; nearly all actives have a fitted effect of over 55% in size
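HEK293 cells carry an SMN2 […]–luciferase reporter in which exon 7 inclusion puts luciferase in frame. Cells were plated 10-12 h before compound addition, then incubated 30-36 h at 37C. ONE-Glo luminescence was read; sodium butyrate at 4.5 mM final served as control.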
Rab9 prom act = qHTS Assay for Rab9 Promoter Activators | 320,000 compounds, 2.8% hits | AID 485297, 2010 | Potency, µM (highest dose often 9.22 µM), for the others: top-dose activation, negative = inhibition, usual class: activators | Huh7 Rab9 promoter-luciferase reporter, luminescence, 24 h; note: % of control where 0% means no effect; nearly all actives have a fitted effect of over 60% in size
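Quantitative HTS format; Huh7 Rab9-luciferase reporter cells (1500/well) receive compound 2 h post-plating, incubate 24 h at 37 °C, then get luciferase reagent for 10 min before luminescence reading.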
The depositor's hits bear a star; ? = inconclusive; · = no result shown; [ ] = another dose, or the depositor's remark. Calls come from the whole dose curve; as a rule, active = well fitted curve in the direction sought with a large enough effect; inconclusive = small, poorly fitted or top-dose-only effect, or another doubt; inactive = no such curve, though single readings can be large; an effect the other way counts as inactive or inconclusive. Potency is the fitted concentration of half-maximal effect.

SMILES | ELG1 genotox | NPC1 promoter act | KinaseGlo FLuc | FLuc modulator | SMN2 splice up | Rab9 prom act
Cc1cc(C)n2nc(SCc3nnc(SCc4ccccc4Cl)s3)nc2n1 | -1% | -3% | 4% | 17µM* | -56% | -4%
Cc1cc(/C=C2/C(=N)N3C(c4ccccc4)=CSC3=NC2=O)c(C)n1-c1ccccc1 | -1% | 16% | -1% | 2.4µM* | 6% | 12%
Cc1cc(C(=O)NCc2ccco2)on1 | -1% | 0% | 3% | 10% | -2% | 6%
Cc1nc2cc(NC(=O)c3ccco3)ccc2n1C | 2.3µM* | 0.5µM* | · | 8.5µM* | · | 0.32µM*
Cc1ccc(N2C(=O)CS(=O)(=O)C23C(=O)N(Cc2ccc(Cl)cc2)c2ccccc23)cc1C (centres undefined) | · | · | · | 5% | · | ·
Cc1ccc2c(c1)cc1c(=O)n(CC(=O)NC3CCCCC3)nc(C)n12 | · | · | · | 6% | 5% | ·
O=C(Nc1cc2c(cc1Cl)OCCO2)c1ccco1 | 25% | ? | -3% | 19µM* | 13µM* | ?
COc1ccc(-n2nc(C(=O)NCC(=O)N3CCN(c4ccccc4OC)CC3)c3ccccc3c2=O)cc1OC | -5% | 14% | · | 3.8µM* | · | 17%
Cc1ccccc1N(CC(=O)NCC1CCCO1)C(=O)CCC(=O)Nc1nccs1 (centres undefined) | -3% | 0% | · | 1% | · | 4%
CCc1cccc(NC(=O)C(Cc2ccccc2)NS(=O)(=O)c2ccc3c(c2)c(=O)n(C)c(=O)n3C)c1 (centres undefined) | · | · | · | -12% | 21% | ·
COc1cccc(C2=Nc3cccc4cccc(c34)N2)c1 | 2% | ? | -4% | 12µM* | 1% | 18%
COc1ccccc1-c1nnc(NC(=O)C(C)C)s1 | 19% | ? | -1% | ? | 19% | 12%
O=C(Nc1ccc(N2CCOCC2)cc1N1CCOCC1)c1cccs1 | 0% | 2% | 0% | -13% | 3% | -1%
Cc1ccc2nc3n(c(=O)c2c1)-c1ccccc1C(=O)NC3Cc1ccccc1 (centres undefined) | 3% | -1% | · | 2% | · | 1%
CC(=O)c1ccc(N2C(=NC(=O)CCC3CCCC3)SC3CS(=O)(=O)CC32)cc1 (centres undefined) | -2%[9.26 µM] | -2% | · | -1% | · | 0%
CN(Cc1nc(-c2ccccc2)no1)C1CCOCC1 | ? | 2.5µM* | · | 17µM* | · | ?
COc1ccc(OCc2cc(C(=O)N(C)Cc3nnc(C)o3)no2)c(Cl)c1 | ? | 3.2µM* | · | 8.5µM* | · | 3.5µM*
CCCCC(=O)Nc1cccc(-c2nnc(-c3ccccc3)o2)c1 | -2% | 8% | 3% | ? | ? | 19%
O=C1CCOc2cc(OCc3ccccc3)ccc21 | 10µM* | 1µM* | ? | 1.5µM* | 2.2µM* | 1µM*
CC(C)(C)c1ccc(C(=O)NCc2ccc(Cl)cc2)cc1 | -1% | 24% | -1% | -3% | -7% | 18%
COc1ccc2oc(=N)c(C(=O)Nc3cccc(C)c3C)cc2c1 | ? | 2.2µM* | · | 0.76µM* | · | 4.5µM*
CCOC(=O)c1ccc2c(c1)nc(SC(C)C(=O)NCC1CCCO1)n2CC (centres undefined) | 6% | 3% | · | 6% | · | 7%
COc1ccccc1CNC(=O)COc1cc2c(c3oc(=O)cc(C)c13)CCC(C)(C)O2 | -5% | 4% | · | 5% | · | -11%
CC(C)Oc1ccc(C(=O)N/N=C/c2ccc(-c3ccc(S(=O)(=O)Nc4ncccn4)cc3)o2)cc1 | -1% | 7% | 1% | 27µM* | 7% | 10%
Cc1cc(C)c(Cn2cnc3nc4c(cc3c2=O)CCCC4)c(C)c1 | · | · | · | -16% | · | ·
SMILES | ELG1 genotox | NPC1 promoter act | KinaseGlo FLuc | FLuc modulator | SMN2 splice up | Rab9 prom act
O=C(Nc1ccc(F)c(Cl)c1)c1ccccc1 | 12µM* | 3.2µM* | · | 11µM* | · | 1.8µM*
COc1ccc(/C=C/C(=O)Oc2cc(O)cc(O)c2)cc1 | -1% | -3% | · | 15µM* | · | -1%[1.84 µM]
Cc1ccc(/C=C2\Oc3cc(OC(=O)N4CCOCC4)ccc3C2=O)cc1 | -2% | 8% | -2% | 2.1µM* | -17% | 14%
CCOc1cc(/C=C2/C(=N)N3C(=NC2=O)SN=C3S(C)(=O)=O)ccc1OS(=O)(=O)c1ccccc1 | 5% | 0% | · | ? | · | 5%
Cc1ccc(C(=O)NCC(=O)OCC(=O)c2ccc(C)c([N+](=O)[O-])c2)cc1 | 1% | 0% | 4% | 2% | 7% | 5%
Cc1ccc(-n2ncc3c(NC(C)c4ccccc4)ncnc32)cc1 (centres undefined) | · | · | · | 6µM* | · | ·
COC(=O)COc1ccc(C)cc1-n1nc2ccccc2n1 | 0% | -1% | 0% | -7% | · | -4%
C[C@H](NC(=O)c1ccccc1)C(=O)Nc1nc(-c2ccccn2)cs1 | -9% | 4% | 0% | -8% | -55% | -3%
CC(C)c1ccc(-c2noc(SCC(=O)N(C)c3ccc(F)cc3)n2)cc1 | · | · | · | 6µM* | · | ·
CN(CCC1CCOCC1)C(=O)c1cc(COc2c(F)cccc2F)on1 | 5% | -2% | · | -6% | · | 14%
COc1cccc(/C=N/NC(=O)c2cc(-c3cccn3C)n[nH]2)c1O | 6% | -28% | -2% | 27µM* | -96% | -43%
O=C1c2cccc3c(N4CCCCC4)ccc(c23)C(=O)N1CCO | ? | ? | 2% | 15µM* | 10% | ?
COc1cccc(N2CCN(S(=O)(=O)c3ccc4c(c3)N(C(C)=O)CCO4)CC2)c1 | -4% | -1% | · | -1% | · | 0%
O=C(NC(=S)NNC(=O)c1ccccc1O)c1ccco1 | 1% | 4% | -3% | 21µM* | -9% | 1%
CCOC(=O)c1sc(NC(=O)Nc2ccccc2F)nc1C | 0.26µM* | ? | -7% | 0.17µM* | -59% | 0.45µM*
COC(=O)c1ccccc1-n1cc2c(c1-c1cccc(C)c1)c(=O)n(C)c(=O)n2C | · | · | · | 7% | 10% | ·
COc1ccc(N2CCN(C(=O)c3cc(-c4cccs4)nc4ccccc34)CC2)cc1 | -14% | 1% | 4% | ? | -11% | -1%
CCN(CC)S(=O)(=O)c1nnc(NC(=O)COc2ccccc2F)s1 | · | · | · | 11µM* | · | ·
Clc1ccccc1OCCCOc1cccc2cccnc12 | ? | ? | · | 7.6µM* | · | ?
C/C(=N\OCC(=O)Nc1ccccc1C(=O)O)c1cccs1 | 2% | 13% | · | 21µM* | · | 16%
CC(=O)Nc1ccc(Nc2nc(-c3sc(NC(C)=O)nc3C)cs2)cc1 | -10% | -12% | · | ? | · | -3%
O=C(/C=C/c1ccc2c(c1)OCO2)c1cccs1 | · | · | 8.9µM* | · | · | ·
CCOC(=O)c1ccc(NC(=O)c2cc(=O)c3cc(CC)ccc3o2)cc1 | · | · | · | 1% | 17% | ·

High-throughput results deposited in PubChem by National Center for Advancing Translational Sciences (NCATS).
